Compound activity from PubChem.
Only some compounds are listed: those with a hit (about 2.8% of all), similar ones and a draw of the others.
PP5 inh: PP5 phosphatase inhibitors, primary screen, biochemical, fluorescence. purified PP5c, OMFP substrate fluorescence. inhibition, % at 6.7 µM. 320,000 compounds, 0.18% hits;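 active means inhibition above the campaign's mean inhibition across all tested compounds plus 3 SD, cut at about 9.5% in these data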
GASC-1 inh: inhibitors of GASC-1 histone demethylase, primary screen, biochemical, fluorescence, DELFIA europium | Lysine-specific demethylase 4C (Homo sapiens), Q9H3R0 | GST-JMJD2C(1-420) H3K9me3 demethylation | inhibition, % at 2.35 µM | 330,000 compounds, 0.069% hits;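 active means more than half of a compound's replicate wells show inhibition beyond 50%, single wells judged on their own value; inconclusive means some, but no more than half, of replicates pass 50% inhibition; inactive means no replicate passes 50% inhibition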;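 further: signal counts dimethyl H3K9 product captured on neutravidin plate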
Target sequence (Q9H3R0 1-420 limits assumed): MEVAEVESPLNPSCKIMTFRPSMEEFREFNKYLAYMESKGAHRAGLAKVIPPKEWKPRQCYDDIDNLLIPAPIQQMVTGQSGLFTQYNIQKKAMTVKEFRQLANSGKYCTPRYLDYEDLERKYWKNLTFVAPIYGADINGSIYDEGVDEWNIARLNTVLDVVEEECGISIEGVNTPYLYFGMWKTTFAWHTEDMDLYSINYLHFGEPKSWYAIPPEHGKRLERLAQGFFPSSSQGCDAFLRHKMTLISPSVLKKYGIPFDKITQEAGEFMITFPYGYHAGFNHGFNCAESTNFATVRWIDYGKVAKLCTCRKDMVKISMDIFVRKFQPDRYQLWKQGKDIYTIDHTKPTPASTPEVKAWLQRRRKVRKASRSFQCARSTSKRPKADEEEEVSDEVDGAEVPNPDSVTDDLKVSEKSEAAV
PP1 counter: PP1-alpha phosphatase inhibitors, primary screen, counter-screen for PP5 inhibitor project, biochemical, fluorescence, OMFP substrate, single point; Serine/threonine-protein phosphatase PP1-alpha catalytic subunit (Homo sapiens), P62136; purified PP1alpha; inhibition, % at 6.7 µM; 320,000 compounds, 0.9% hits; AID 2235, 2010;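 active means inhibition above the mean inhibition of all tested compounds plus 3 SD, computed separately for each screening campaign, cut at about 15% in these data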
KLK7 zymogen act: proKLK7 zymogen activators, primary screen, biochemical, fluorescence intensity. Kallikrein-7 (Homo sapiens), P49862. purified proKLK7, EDANS-DABCYL substrate fluorescence; 100% is mature enzyme control, 0% vehicle. activation, % at 7 µM. 370,000 compounds, 0.9% hits. AID 652039, 2013;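 active means activation above the mean of all tested compounds plus 3 SD, computed per campaign excluding outliers beyond control limits, cut at about 13% in these data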
Rev-erbA mod: modulators of Rev-erb alpha DNA binding, primary screen, biochemical, FITC-DNA, fluorescence polarization, uHTS; Nuclear receptor subfamily 1 group D member 1 (Homo sapiens), P20393; Rev-erbα–FITC-DNA binding, 90 min; activity, % at 10 µM; 370,000 compounds, 0.79% hits; AID 1259318, 2017;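 active means activity above about 14%, limit read from the data; passing the limit was not always enough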
PG9 Ab binder: binders of HIV-1 gp120 antibody PG9, primary screen, biochemical, TR-FRET; HIV-1 gp120 / PG9 antibody interaction; TR-FRET gp120-PG9 antibody binding; inhibition, % at 6.7 µM; 360,000 compounds, 0.43% hits; AID 624416, 2012; in the data active means inhibition above about 8.5%
PG9 bind confirm: binders of anti-gp120 antibody PG9, confirmation, biochemical, TR-FRET | TR-FRET PG9 antibody binding | AID 651571, 2012 | 1,500 compounds, 90% hits | inhibition, % at 6.7 µM | shares compounds with PG9 Ab binder; in the data active means inhibition above about 9%
PGV04 counter: binders of control antibody PGV04, counter-screen for PG9 antibody binder project, biochemical, TR-FRET, distinct HIV envelope site; inhibition, % at 6.7 µM; TR-FRET PGV04 antibody-gp120 binding; shares compounds with PG9 Ab binder; 1,500 compounds, 95% hits; in the data active means inhibition above about 9.5%
PG9 bind DR: small-molecule binders of antibody PG9, dose response, biochemical, TR-FRET, HIV-1 gp120 antibody; shares compounds with PG9 Ab binder; TR-FRET PG9 antibody-gp120 binding inhibition; IC50, µM; 95 tested, under 10 active; AID 651848, 2012; in the data active means IC50 below about 10 µM
PGV04 binding DR: binders of control antibody PGV04, dose response, counter-screen for PG9 antibody binder project, biochemical, TR-FRET, distinct HIV envelope site; 95 compounds, 20% hits; shares compounds with PG9 Ab binder; IC50, µM; TR-FRET binding to control antibody PGV04
PG126 DR counter: binders of control antibody PG126, dose response, counter-screen for PG9 antibody binder project, biochemical, TR-FRET, distinct HIV envelope site. shares compounds with PG9 Ab binder. TR-FRET binding to antibody PG126, counterscreen. IC50, µM. 95 compounds, 20% hits. AID 651939, 2012
Hits are given with their value; . = inactive; ? = inconclusive; / = no result given. Unless noted, no stated cut-off is given here; in the data, active means IC50 below about 9 µM; inactive means the rest.

SMILES | PP5 inh | GASC-1 inh | PP1 counter | KLK7 zymogen act | Rev-erbA mod | PG9 Ab binder | PG9 bind confirm | PGV04 counter | others
CSc1cccc(NC(=O)CCCn2c(=O)c3cccn3c3cccnc32)c1 | . | . | . | . | . | 12 | 14 | 20
CCN=C1NC(c2ccc(F)cc2)C(C(=O)OC)=C(C)N1Cc1cccc(C(F)(F)F)c1 (stereo not drawn) | / | / | / | . | . | . | / | /
O=C(NCCC1=CCCCC1)c1coc(=O)c(Br)c1 | . | . | . | . | . | 46 | 57 | 64
COC(=O)c1cc2c(c3c4cc(F)ccc4n(S(=O)(=O)c4ccc(OC)cc4)c13)C(=O)N(Cc1ccccc1OC)C2 | / | / | / | . | . | . | / | /
CCCn1c(C)cc(/C=C(\C#N)C(=O)OCC(=O)Nc2ccc(OC)c(Cl)c2)c1C | . | . | . | . | . | . | / | /
COc1cccc(C2C(C(=O)c3ccc(C)o3)=C(O)C(=O)N2CCN2CCOCC2)c1 (stereo not drawn) | . | . | . | . | . | 9.0 | 21 | 25
N#Cc1ccc(Cl)cc1NC(=O)COC(=O)c1ccc2c(c1)OCCO2 | . | . | . | . | . | 50 | 40 | 69
CC(=O)NC1CCCCN(C)C1=O (stereo not drawn) | / | / | / | . | . | . | / | /
COc1ccccc1-c1coc2cc(O)cc(O)c2c1=O | . | . | . | . | . | . | / | /
O=C(COC(=O)c1ccc2c(c1)OCO2)NCc1ccc(Cl)cc1 | . | . | . | . | . | 12 | . | 19
Cc1nn(-c2ccccc2)c2sc(C(=O)NNC(=O)COc3cccc4ccccc34)cc12 | . | . | . | . | . | 10 | 11 | 20
COc1ccc2c(c1)c1nc3n(c(=O)c1n2CC(=O)Nc1ccccc1)CCCS3 | . | . | . | . | . | 13 | 26 | 36
O=C1NC2=C(C(=O)CCC2)C(c2ccccc2Cl)N1 (stereo not drawn) | . | . | . | . | . | . | / | /
O=C(Nc1ccccc1)c1cnc(-c2ccccc2)nc1-c1ccccc1 | . | . | . | . | . | 16 | 20 | 28
COc1ccc(-c2oc3ccc(N4CCOCC4)cc3c2/C=C/c2ccc(OC)c(OC)c2)cc1 | . | . | . | . | . | 10 | 15 | 28
CCCN1C(=O)c2ccccc2NC1c1ccc(OC)cc1OC (stereo not drawn) | . | . | . | . | . | . | / | /
C[C@@H]1CN(C(=O)OC(C)(C)C)CCN1c1ccc(Br)c(C#N)c1 | / | / | / | . | . | . | / | /
COc1ccc(NC(=O)c2sc(NC(=O)C3CC3)nc2C)cc1 | . | . | . | . | . | . | / | /
Cc1cc(-c2ccc(Cl)cc2)c(C#N)c(N)n1 | . | . | . | . | . | 55 | 64 | 80
O=C(COC(=O)c1ccccc1-n1cnnn1)c1ccc(Br)cc1 | . | . | . | . | . | 10.3 | 10.7 | 16.2
COc1ccc2c(c1)[C@@]1(OCCC=C[C@H]1C)C(=O)N2Cc1ccccc1C(F)(F)F | / | / | / | . | . | . | / | /
